# Screening results (PubChem BioAssay)
# D1 agonist: activates the human D1 dopamine receptor; HEK293 T-REx D1 cells, calcium flux, agonist mode; activation, % at 2 µM; 360,000 compounds, 1% hits; AID 504660
#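 Agonism was scored from calcium flux recorded over 180 s (1 read/s) after pintool compound addition, following a 10-cycle baseline. Cells were inducible force-coupled HEK293 TREx D1, plated overnight at 30 C and loaded with no-wash calcium dye.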
# TRHR PAM: allosteric enhancers of human TRH receptor. P34981. TRHR cells, fluo-8 calcium fluorescence, EC20 TRH enhancement. enhancement, % at 2 µM. 360,000 compounds, 0.66% hits; in the data active = enhancement above about 30%
# Target sequence (P34981 whole entry, looked up): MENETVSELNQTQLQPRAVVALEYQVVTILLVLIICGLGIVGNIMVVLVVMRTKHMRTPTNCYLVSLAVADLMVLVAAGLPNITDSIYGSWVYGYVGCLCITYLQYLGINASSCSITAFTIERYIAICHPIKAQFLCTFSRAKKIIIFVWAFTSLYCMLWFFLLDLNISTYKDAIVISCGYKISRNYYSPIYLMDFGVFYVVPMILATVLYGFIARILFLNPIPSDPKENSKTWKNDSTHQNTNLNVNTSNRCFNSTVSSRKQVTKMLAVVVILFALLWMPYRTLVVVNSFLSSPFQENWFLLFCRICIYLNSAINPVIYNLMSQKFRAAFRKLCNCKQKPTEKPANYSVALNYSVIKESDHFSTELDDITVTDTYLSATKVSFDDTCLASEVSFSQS
#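 TRHR-expressing cells loaded with fluo-8 calcium dye were read kinetically (ex 480/em 530) during compound addition, then stimulated with an EC20 of TRH (10 nM final). Enhancement of the Gq-mediated intracellular calcium response was scored.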
# D1 potentiator: human D1 dopamine receptor positive modulation; P21728; HEK293 TREx D1 cells, calcium flux, dopamine EC20 potentiation; potentiation, % at 10 µM; 360,000 compounds, 0.036% hits; AID 504651; in the data active = potentiation above about 30%
# TRHR agonist: activates the human TRH receptor; P34981; activation, % at 2 µM; TRHR cells, calcium flux fluo-8, FDSS agonist mode; 360,000 compounds, 0.18% hits; AID 493084
#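 In this calcium-flux screen, cells bearing human TRHR are dye-loaded with fluo-8, baselined for 10 cycles, then exposed to library compounds; positive kinetic calcium responses during the agonist phase mark hits, with TRH as control.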
# D1 antagonist: blocks dopamine activation of the human D1 receptor; 360,000 compounds, 3.2% hits; activity change, negative = inhibition, % at 10 µM; HEK293 TREx D1 cells, calcium flux, dopamine EC80; active compounds read low; AID 504652; P21728; in the data active = activity change below about -30%
#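 Inducible Hek293 Trex D1 cells (tetracycline, overnight, 30 C). Calcium dye 30–90 min RT. Antagonist mode: EC80 dopamine added after 180 s compound read.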
# Epigenetic reg: epigenetic control regulation, reporter derepression; AID 1865; murine LDR cells, GFP reporter derepression, 30 h; Potency, µM (titrated, usually from 53.9 µM), hits mostly activators; 280,000 compounds, 0.2% hits; active = well fitted activation curve with a large enough effect; inconclusive = small, poorly fitted or top-dose-only effect; note: nearly all actives have a fitted effect of over 60% in size
#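 Murine LDR cells carrying a silenced, genomically integrated CMV-driven GFP reporter were exposed to compound for 30 hours at 37 C. After PBS washes, GFP-positive cells (20–120 um objects) were counted by laser-scanning microplate cytometry.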
# Hits are given with their value; - = inactive; ? = inconclusive; . = no result shown; ! = not active in a repeat; [ ] = another dose, or the depositor's remark. In the library only some 4.6% were active in any assay of this set; here they are far more common. Cut-off read from the data, not from the text of the source, unless noted: active = activation above about 30%; inactive = the rest.
SMILES,D1 agonist,TRHR PAM,D1 potentiator,TRHR agonist,D1 antagonist,Epigenetic reg
CC1CCN(C(=O)CC(NC(=O)c2ccccc2Cl)c2ccccc2)CC1 (centres undefined),-,-,-,-,-,.
O=C(CSc1nnc(CNc2ccccc2)o1)N1CCN(C(=O)c2ccco2)CC1,-,-,-,-,-38,-
Cc1ccc(NC(=O)CCN2C(=O)NC3(CCCC3)C2=O)cc1S(=O)(=O)N1CCOCC1,-,-,-,-,-92,.
Cc1ccc(S(=O)(=O)N2CCCC(C(=O)NCc3ccco3)C2)cc1Cl (centres undefined),-,-,-,-,-,-
O=C(Nc1nnc(SCc2cc(=O)n3cc(Cl)ccc3n2)s1)c1cccc(F)c1,-,-,-,-,-,-
Cc1csc2nc(COC(=O)c3ccc(F)cc3)cc(=O)n12,-,-,-,-,-38,-
COC(=O)/C=C(\C)N=Nc1c(O)[nH]c2ccccc12,143.6,-,-,-,-,-
O=C(NCCCCN1CCCC1)c1ccc(-n2c(=O)c(=O)[nH]c3ccccc32)cc1,.,.,.,.,.,-
COc1ccc(OC)c(Nc2cc(C)nc3ccccc23)c1,-,-,-,-,-,-
Cn1c(=O)c2sccc2n2c(CCC(=O)NCc3ccccc3)nnc12,-,-,-,-,-,-
CN1CCN(Cc2c(O)ccc3cc(-c4ccc(Cl)cc4)c(=O)oc23)CC1,32,-,-,-,-,-
Cc1ccc2nc(NC(=O)COC(=O)c3ccco3)sc2c1,-,-,-,-,-,-
COc1cccc(CNC(=O)c2ccc(NC(=O)CC3SC(N4CCCCC4)=NC3=O)cc2)c1 (centres undefined),-,-,-,-,-,.
CCn1cc(C(=O)NCCN(CC(C)C)CC(C)C)c(=O)c2cc(S(=O)(=O)N(C)C3CCCCC3)ccc21,-,-,-,-,-,-
Cc1ccc(CNC(=O)C2CCN(S(=O)(=O)c3c(C)noc3/C=C/c3ccco3)CC2)cc1,-,-,-,-,-48,-
N=c1n(Cc2ccc(Cl)cc2)c2ccccc2n1CC(O)COc1ccccc1 (centres undefined),68,-,-,-,-,-
COc1ccc(Cn2c(SCc3ccc(C(=O)NC(C)c4ccccc4)cc3)nc3cccnc32)cc1 (centres undefined),-,-,-,-,-,-
COc1ccc(CN2CCN(CC(O)Cn3c4ccccc4c4ccccc43)CC2)cc1 (centres undefined),-,-,-,-,-94,-
Cc1occc1C(=O)N(C)CC1CCCN(CCc2ccccc2F)C1 (centres undefined),-,-,-,-,-32,.
COc1ccc(CCNC(=O)CSc2nnnn2-c2ccccc2OC)cc1OC,-,-,-,-,-52,-
Cc1ccc2[nH]c(CSc3nnc(NC(=O)COc4ccc(F)cc4)s3)cc(=O)c2c1,-,-,-,-,-,-
Cc1nnc(N2CCN(c3ccccc3)CC2)c2c1nnn2Cc1ccc(F)cc1,-,-,-,-,-,-
CC(C)(C)c1ccc(OCC(=O)NC(Cc2c[nH]c3ccccc23)C(=O)O)cc1 (centres undefined),48.5,-,-,-,-,-
O=C(Cc1ccccc1)N1CCN(C(=O)c2ccco2)CC1,-,-,-,-,-,-
COc1ccccc1OC(C)C(=O)Nc1ccc(-c2nc3ccccc3s2)cc1 (centres undefined),-,-,-,-,-,35.5µM
SMILES,D1 agonist,TRHR PAM,D1 potentiator,TRHR agonist,D1 antagonist,Epigenetic reg
O=C(c1cccc(N2C(=O)c3ccccc3C2=O)c1)N1CCCCCC1,-,-,-,-,-,-
COC(=O)c1ccc(N(CC(=O)NC2CCCC2)C(=O)CNC(=O)c2cccs2)cc1,-,-,30,-,-,.
CN(C)CCNc1nc2sc3c(c2c(=O)n1Cc1ccccc1)CCCCC3,65,-,-,-,-,.
COc1ccc(NS(=O)(=O)c2cccc(C(=O)N(C)Cc3cccs3)c2)cc1,-,-,-,-,-,.
N#CC(C#N)=C1C=CC=CN1/C(=C\c1ccco1)C(=O)c1ccc(Br)cc1,-,-,-,-,-48.4,?
O=C(CSc1n[nH]c(=O)n1Cc1ccccc1)Nc1ccc(F)c(F)c1F,34.2,-,-,-,-,.
COc1ccc(C2CC(c3ccccc3)=NN2C(=O)COC(=O)c2cccnc2Cl)cc1 (centres undefined),-,-,-,-,-,-
CC(C)N(C(=O)COC(=O)[C@H](C)NC(N)=O)c1ccccc1,-,-,-,-,-,-
COCCCn1c(Cc2csc(Nc3ccccc3)n2)nnc1SCC(N)=O,-,-,-,-,-35.8,-
Cc1ccccc1N1CC(C(=O)Nc2ccc(S(=O)(=O)N3CCCCC3)cc2)CC1=O (centres undefined),-,35,-,-,-,.
O=C(CSc1nccn1Cc1ccc(F)cc1)Nc1nc2ccccc2s1,-,-,-,-,-,-
Cc1ccc(NC(=O)CCCCCN2C(=O)c3ccccc3C2=O)nc1,-,-,-,-,-32,-
O=C(Nc1ccc2nc3n(c(=O)c2c1)CCCCC3)c1c(F)ccc([N+](=O)[O-])c1F,-,-,-,-,-42,.
CN(C)c1ccc(CNc2nc(-c3ccccc3)nn2S(C)(=O)=O)cc1,-,-,-,-,-,-
COc1cc(-c2nnn(CC(=O)Nc3ccc(OC(F)(F)F)cc3)n2)cc(OC)c1OC,-,-,-,-,-32,-
COc1ccc(CCNC(=O)Cc2c(C)c3cc4c(C)coc4cc3oc2=O)cc1OC,-,-,-,-,-,-
O=C(CSc1nc2ccc(NC(=O)C3CCCCC3)cc2s1)NCC1CCCO1 (centres undefined),-,-,-,-,-,-
Cc1nn(C)c(C)c1S(=O)(=O)N1CCCC(C(=O)N2CCN(c3ccc(Cl)cc3)CC2)C1 (centres undefined),-,-,-,-,-,-
O=C(Cn1nc(-c2ccc(Cl)cc2)ccc1=O)NCc1ccccc1Cl,-,-,-,-,-,-
CN(C)S(=O)(=O)N(CC(=O)NCCSCc1ccccc1)c1ccccc1,-,-,-,-,-61.0!,-
COCCCNC(=O)CCCN1C(=O)CCn2nc(-c3cn(C)c4ccccc34)cc21,-,-,-,-,-,-
COc1cccc(OCc2cc(C(=O)N(Cc3ccccc3)CC3CC3)no2)c1,47.5,-,-,-,-,.
COc1ccccc1-c1cc(C(=O)NC2CCCC2)no1,-,-,-,-,-31.6,.
Cc1[nH]c2c(Br)cccc2c1[C@H]1[C@@H](CC#N)C1(C)C,-,32.2,-,-,-,-
CC(C)C(=O)OCCN=C1NS(=O)(=O)c2ccccc21,-,-,-,-,-36.3,-
